Among all 5,500 compounds or so, about 2,000 (36%) were called active. About 18% were inconclusive and are not listed. No stated cut-off is given here; in the data, active means normalized growth mostly below about 0.91 (no sharp cut-off); inconclusive means no clear call, values can overlap the other calls; inactive means mostly above about 0.92. This is one part of the list.
Assay: chemical genetic growth profiling, strain panel (AID 1159580);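 further: tested at 20 µM; growth read once vehicle control cultures reached saturation at 30 °C; 1 = growth at the plate median or of vehicle wells; lower values mean less growth of the strain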
Details: S. cerevisiae deletion strains, growth OD
[1] = locus YAR019C, strain CDC15, active compounds read low
[2] = locus YBL105C, strain PKC1, active compounds read low
[3] = locus YBR135W, strain CKS1, active compounds read low
[4] = locus YBR136W, strain MEC1, active compounds read low
[5] = locus YBR160W, strain CDC28, active compounds read low
[6] = locus YDL017W, strain CDC7, active compounds read low
[7] = locus YDL028C, strain MPS1, active compounds read low
[8] = locus YDL101C, strain DUN1, active compounds read low
[9] = locus YDL108W, strain KIN28, active compounds read low
[10] = locus YDL132W, strain cdc53, active compounds read low
[11] = locus YDL214C, strain PRR2, active compounds read low
[12] = locus YDR052C, strain DBF4, active compounds read low
[13] = locus YDR054C, strain cdc34, active compounds read low
[14] = locus YDR226W, strain ADK1, active compounds read low
[15] = locus YDR477W, strain SNF1, active compounds read low
[16] = locus YER123W, strain YCK3, active compounds read low
[17] = locus YER133W, strain GLC7, active compounds read low
[18] = locus YFL009W, strain cdc4, active compounds read low
[19] = locus YFL029C, strain CAK1, active compounds read low
[20] = locus YFR003C, strain YPI1, active compounds read low
[21] = locus YFR019W, strain FAB1, active compounds read low
[22] = locus YFR028C, strain CDC14, active compounds read low
[23] = locus YGR040W, strain KSS1, active compounds read low
[24] = locus YGR052W, strain FMP48, active compounds read low
[25] = locus YGR092W, strain DBF2, active compounds read low
[26] = locus YHR030C, strain SLT2, active compounds read low
[27] = locus YHR079C, strain IRE1, active compounds read low
[28] = locus YHR082C, strain KSP1, active compounds read low
[29] = locus YHR205W, strain SCH9, active compounds read low
[30] = locus YIL147C, strain SLN1, active compounds read low
[31] = locus YJL095W, strain BCK1, active compounds read low
[32] = locus YJL128C, strain PBS2, active compounds read low
[33] = locus YJL157C, strain FAR1, active compounds read low
[34] = locus YJR016C, strain ILV3, active compounds read low
[35] = locus YJR066W, strain TOR1 (second series), active compounds read low
[36] = locus YJR066W, strain TOR1, active compounds read low
[37] = locus YKL048C, strain ELM1, active compounds read low
[38] = locus YKL067W, strain YNK1, active compounds read low
[39] = locus YKL101W, strain HSL1, active compounds read low
[40] = locus YKL193C, strain SDS22, active compounds read low
[41] = locus YKL203C, strain TOR2, active compounds read low
[42] = locus YLR113W, strain HOG1, active compounds read low
[43] = locus YLR133W, strain CKI1, active compounds read low
[44] = locus YLR403W, strain SFP1, active compounds read low
[45] = locus YML070W, strain DAK1, active compounds read low
[46] = locus YMR001C, strain CDC5, active compounds read low
[47] = locus YMR205C, strain PFK2 (second series), active compounds read low
[48] = locus YMR277W, strain FCP1, active compounds read low
[49] = locus YNL006W, strain LST8, active compounds read low
[50] = locus YNL020C, strain ARK1, active compounds read low
[51] = locus YNL161W, strain CBK1, active compounds read low
[52] = locus YNL183C, strain NPR1, active compounds read low
[53] = locus YNL207W, strain RIO2, active compounds read low
[54] = locus YNL222W, strain SSU72, active compounds read low
[55] = locus YNL307C, strain MCK1 (second series), active compounds read low
[56] = locus YOL078W, strain AVO1, active compounds read low
[57] = locus YOL136C, strain PFK27, active compounds read low
[58] = locus YOR061W, strain CKA2, active compounds read low
[59] = locus YOR119C, strain RIO1, active compounds read low
[60] = locus YOR231W, strain MKK1, active compounds read low
[61] = locus YOR329C, strain SCD5, active compounds read low
[62] = locus YPL031C, strain PHO85, active compounds read low
[63] = locus YPL153C, strain RAD53, active compounds read low
[64] = locus YPL204W, strain HRR25, active compounds read low
[65] = locus YPL209C, strain IPL1, active compounds read low
[66] = locus YPL256C, strain CLN2, active compounds read low
[67] = locus YPR025C, strain CCL1, active compounds read low
[68] = locus YPR106W, strain ISR1, active compounds read low
[69] = locus YPR111W, strain DBF20, active compounds read low
[70] = strain NNK1, active compounds read low
[71] = strain TSCII, active compounds read low
[72] = locus YAL013W, strain DEP1, active compounds read low
[73] = locus YBR229C, strain ROT2, active compounds read low
[74] = locus YDR150W, strain NUM1, active compounds read low
[75] = locus YEL061C, strain CIN8, active compounds read low
[76] = locus YGR078C, strain PAC10, active compounds read low
[77] = locus YGR229C, strain SMI1, active compounds read low
[78] = locus YHR087W, strain rtc3, active compounds read low
[79] = locus YJR043C, strain POL32, active compounds read low
[80] = locus YJR075W, strain HOC1, active compounds read low
[81] = locus YLR039C, strain RIC1, active compounds read low
[82] = locus YLR058C, strain SHM2 (second series), active compounds read low
[83] = locus YLR085C, strain ARP6, active compounds read low
[84] = locus YLR262C, strain YPT6, active compounds read low
[85] = locus YML094W, strain GIM5, active compounds read low
[86] = locus YMR219W, strain ESC1, active compounds read low
[87] = locus YMR263W, strain SAP30, active compounds read low
[88] = locus YNL153C, strain GIM3, active compounds read low
[89] = locus YNL298W, strain CLA4 (second series), active compounds read low
[90] = locus YNL322C, strain KRE1, active compounds read low
[91] = locus YNR030W, strain Alg12, active compounds read low
[92] = locus YOL006C, strain TOP1, active compounds read low
[93] = locus YPL055C, strain LGE1, active compounds read low
[94] = locus YPL241C, strain CIN2, active compounds read low
[95] = locus YPR135W, strain CTF4, active compounds read low

Measured: normalized growth

Cc1ccc(NC(=O)c2ccccc2N=Cc2cc(Cl)cc(Cl)c2O)c(N=Cc2cc(Cl)cc(Cl)c2O)c1
inactive: [1] 0.926 | [2] 0.926 | [3] 0.921 | [4] 0.927 | [5] 0.934 | [6] 0.927 | [7] 0.927 | [8] 0.962 | [9] 0.925 | [10] 0.937 | [12] 0.93 | [13] 0.911 | [14] 0.925 | [18] 0.93 | [19] 0.909 | [20] 0.913 | [22] 0.933 | [30] 0.914 | [32] 0.885 | [34] 0.934 | [40] 0.924 | [46] 0.925 | [48] 0.935 | [49] 0.931 | [51] 0.906 | [53] 0.922 | [54] 0.929 | [56] 0.928 | [61] 0.913 | [65] 0.929 | [67] 0.928 | [68] 0.936 | [69] 0.916 | [70] 0.91 | [71] 0.922
active: [11] 0.459 | [15] 0.284 | [16] 0.252 | [17] 0.365 | [21] 0.598 | [23] 0.377 | [24] 0.363 | [25] 0.123 | [26] 0.213 | [27] 0.201 | [28] 0.293 | [29] 0.166 | [31] 0.218 | [33] 0.272 | [35] 0.51 | [36] 0.237 | [37] 0.422 | [38] 0.359 | [39] 0.387 | [41] 0.37 | [42] 0.247 | [43] 0.28 | [44] 0.131 | [45] 0.32 | [47] 0.348 | [50] 0.198 | [52] 0.254 | [55] 0.188 | [57] 0.25 | [58] 0.197 | [59] 0.39 | [60] 0.255 | [62] 0.291 | [63] 0.324 | [64] 0.313 | [66] 0.294

Cc1ccc(NS(C)(=O)=O)cc1N=Cc1ccc(Cl)c(Cl)c1
inactive: [72] 0.989 | [73] 1 | [8] 0.965 | [74] 0.879 | [75] 1.02 | [76] 0.996 | [77] 1 | [26] 0.891 | [78] 1.03 | locus YJL187C, strain SWE1, active compounds read low 1.01 | [79] 0.989 | [80] 0.965 | locus YKL190W, strain CNB1, active compounds read low 0.999 | [81] 0.984 | [82] 1.02 | [83] 1.01 | [84] 0.951 | [85] 0.994 | [86] 1.01 | [87] 0.988 | locus YNL128W, strain TEP1, active compounds read low 0.976 | [88] 0.986 | [89] 0.866 | [90] 1 | [91] 0.983 | [92] 0.959 | [93] 0.991 | [94] 0.993 | [95] 0.706

Cc1ccc(NC(=O)c2c(F)cccc2Cl)c(C(=O)Nc2ccc(F)cc2)c1
inactive: [72] 0.993 | [73] 0.998 | [8] 1.02 | [74] 1.02 | [75] 0.987 | [76] 1.02 | [77] 1.01 | [26] 1.06 | [78] 0.976 | [79] 1.02 | [80] 1.01 | [81] 0.868 | [82] 0.995 | [83] 1.03 | [84] 0.933 | [85] 1.01 | [86] 1 | [87] 1 | locus YMR307W, strain GAS1, active compounds read low 1.1 | [88] 1.03 | [89] 1.02 | [90] 0.997 | [91] 1 | [92] 1.02 | [93] 0.952 | [94] 1.03 | [95] 1.05

CC(=O)Nc1ccc(S(=O)(=O)Nc2ccccc2Oc2ccc(Cl)cc2Cl)cc1
inactive: [1] 0.998 | [2] 0.996 | [3] 0.993 | [4] 0.993 | [5] 0.996 | [6] 0.997 | [7] 0.995 | [8] 1 | [9] 0.999 | [10] 0.995 | [11] 0.984 | [12] 0.993 | [13] 0.986 | [14] 1 | [15] 0.983 | [16] 1.02 | [17] 0.991 | [18] 0.993 | [19] 0.985 | [20] 0.999 | [21] 0.993 | [22] 0.993 | [23] 0.986 | [24] 1.09 | [25] 1 | [26] 1 | [27] 1.01 | [28] 1.04 | [29] 0.987 | [30] 0.992 | [31] 1.03 | [32] 0.965 | [33] 0.992 | [34] 0.996 | [35] 0.97 | [36] 1.01 | [37] 0.986 | [38] 0.985 | [39] 0.98 | [40] 0.994 | [41] 1.04 | [42] 0.959 | [43] 0.98 | [44] 0.995 | [45] 1.01 | [46] 0.999 | [47] 0.99 | [48] 0.995 | [49] 0.999 | [50] 0.992 | [51] 0.995 | [52] 1.01 | [53] 0.995 | [54] 0.995 | [55] 1.01 | [56] 0.995 | [57] 1 | [58] 0.98 | [59] 0.994 | [60] 0.994 | [61] 0.999 | [62] 0.995 | [63] 0.994 | [64] 0.996 | [65] 0.998 | [66] 0.929 | [67] 0.996 | [68] 0.998 | [69] 0.99 | [70] 0.994 | [71] 0.999

Cc1ccc(NS(=O)(=O)c2ccc(Cl)cc2)c(N=Cc2cc(Cl)cc(Cl)c2O)c1
inactive: [1] 0.952 | [2] 0.965 | [3] 0.955 | [4] 0.961 | [5] 0.961 | [6] 0.958 | [7] 0.96 | [8] 0.968 | [9] 0.954 | [10] 0.962 | [12] 0.961 | [13] 0.929 | [14] 0.958 | [18] 0.945 | [19] 0.95 | [20] 0.948 | [22] 0.965 | [30] 0.949 | [34] 0.967 | [40] 0.968 | [46] 0.971 | [48] 0.936 | [49] 0.946 | [51] 0.951 | [53] 0.949 | [54] 0.963 | [56] 0.962 | [61] 0.96 | [65] 0.958 | [67] 0.959 | [68] 0.959 | [69] 0.943 | [71] 0.959
active: [11] 0.277 | [15] 0.252 | [16] 0.169 | [17] 0.269 | [21] 0.342 | [23] 0.323 | [24] 0.219 | [25] 0.137 | [26] 0.118 | [27] 0.151 | [28] 0.147 | [29] 0.154 | [31] 0.15 | [33] 0.162 | [35] 0.363 | [36] 0.144 | [37] 0.336 | [38] 0.257 | [39] 0.291 | [41] 0.273 | [42] 0.3 | [43] 0.198 | [44] 0.118 | [45] 0.203 | [47] 0.289 | [50] 0.17 | [52] 0.208 | [55] 0.145 | [57] 0.193 | [58] 0.196 | [59] 0.303 | [60] 0.203 | [62] 0.231 | [63] 0.234 | [64] 0.211 | [66] 0.255 | [70] 0.776

— PubChem BioAssay AID1159580 (chemical genetic matrix, 2015)
